NPC1 promoter act: NPC1 promoter activation; Huh7 NPC1 promoter luciferase reporter, 24 h; hit rate 2.4% among 320,000; AID 485313; Potency, µM (doses to about 9.22 µM), most hits filed as activators; further: nearly all actives have a fitted effect of over 60% in size
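Cells: Huh7 expressing luciferase under the NPC1 promoter, 1500/well. Seeded 2 h, compound added, incubated 24 h at 37 °C. Luciferase reagent, 10 min ambient, then luminescence.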
ELG1 genotox: induces genotoxicity in HEK293T cells with luciferase-tagged ELG1; HEK293T ELG1-luciferase reporter, luminescence, 16 h; Potency, µM (series often up to 46 µM), hits mostly activators; hit rate 1.3% among 330,000; AID 504466; further: nearly all actives have a fitted effect of over 60% in size
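Genotoxic stress is detected as increased luminescence from luciferase-tagged ELG1 in HEK293T cells, measured with ONE-Glo after a 16 hr treatment at 37 °C.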
FLuc modulator: inhibits or activates purified firefly luciferase, miR-21 counter-screen | P08659 | purified FLuc, Km substrates, luminescence inhibition | Potency, µM (doses to about 57.5 µM), most hits filed as inhibitors | hit rate 6.9% among 360,000; further: nearly all actives have a fitted effect of over 55% in size
Target sequence (P08659 whole entry, looked up): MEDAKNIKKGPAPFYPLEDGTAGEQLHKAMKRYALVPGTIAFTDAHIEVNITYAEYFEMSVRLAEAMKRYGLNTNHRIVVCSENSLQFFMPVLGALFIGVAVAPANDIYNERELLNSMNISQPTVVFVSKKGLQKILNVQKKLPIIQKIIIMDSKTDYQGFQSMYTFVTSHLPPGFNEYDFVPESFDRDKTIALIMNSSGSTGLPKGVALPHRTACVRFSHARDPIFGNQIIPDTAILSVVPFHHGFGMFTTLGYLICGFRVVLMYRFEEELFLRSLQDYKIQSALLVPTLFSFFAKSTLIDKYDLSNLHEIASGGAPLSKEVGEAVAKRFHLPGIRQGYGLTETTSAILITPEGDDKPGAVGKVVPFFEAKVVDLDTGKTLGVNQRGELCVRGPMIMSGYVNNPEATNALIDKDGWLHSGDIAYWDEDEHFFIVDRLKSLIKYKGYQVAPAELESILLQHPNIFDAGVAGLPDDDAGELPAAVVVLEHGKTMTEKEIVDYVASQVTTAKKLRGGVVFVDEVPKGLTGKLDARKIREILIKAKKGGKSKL
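Biochemical qHTS of compounds, final roughly 60 µM downward over six points, against 10 nM purified firefly luciferase using Km concentrations of substrates (10 uM D-luciferin, 10 uM ATP) in Tris acetate pH 7.5 buffer; luminescence output.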
SMN2 splice up: enhancers of SMN2 splice variant expression; HEK293 SMN2-luciferase splicing reporter, luminescence, 30-36 h; Potency, µM (highest dose often 46.1 µM), most hits filed as activators; hit rate 2.8% among 210,000; further: nearly all actives have a fitted effect of over 55% in size
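HEK293 cells carry an SMN2 minigene-luciferase reporter in which exon 7 inclusion puts luciferase in frame. Cells were seeded at 2000 cells/well, attached for 10-12 hours, then exposed to compounds for 30-36 hours at 37C before ONE-Glo luminescence.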
Rab9 prom act: activators of Rab9 promoter. Huh7 Rab9 promoter-luciferase reporter, luminescence, 24 h. Potency, µM (titrated, usually from 9.22 µM), actives largely listed as activators. hit rate 2.8% among 320,000; further: nearly all actives have a fitted effect of over 60% in size
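Huh7 cells stably carrying a Rab9 promoter-luciferase reporter, 1500 cells per well in OP-MEM I with 10% FBS, treated with compound 24 hours at 37C. Luciferase activity read by luminescence after 10 minutes with Amplite reagent.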
Large screens that a line does not name were inactive. In the library only some 7.5% were active in any assay of this set; here they are far more common. The call rests on the fitted dose curve; in most records, active means well fitted curve in the direction sought with a large enough effect; inconclusive means small, poorly fitted or top-dose-only effect, or another doubt; inactive means no such curve, though single readings can be large; an effect the other way counts as inactive or inconclusive.

CCOc1ccccc1Nc1nc(-c2cccc(Cl)c2)c2c(n1)-c1ccccc1OC2	FLuc modulator 11µM (no result: NPC1 promoter act, ELG1 genotox, SMN2 splice up, Rab9 prom act)
Cc1cccc(C)c1OCC(O)Cn1ccnc1C (configuration not stated)	none
COc1ccc(/C=C(\C#N)C(=O)c2cccn2C)cc1	FLuc modulator 1.5µM (no result: SMN2 splice up)
NC(=S)Nc1cnc2ccccc2c1	ELG1 genotox inconclusive
CC(=O)c1ccc2c(c1)C1C=CCC1C(c1ccncc1)N2 (configuration not stated)	FLuc modulator 16.9µM
Cc1nc(NC(=S)NC(=O)c2ccccc2)sc1C	NPC1 promoter act 4µM, ELG1 genotox inconclusive, FLuc modulator inconclusive, Rab9 prom act 3.2µM (no result: SMN2 splice up)
Cc1ccc(C(=O)N/C(=C\c2ccc(Cl)cc2)C(=O)NCCN2CCOCC2)cc1	none (no result: SMN2 splice up)
N#CCCN(C(=O)COc1ccc(Br)cc1F)c1ccc(F)cc1	none
O=C(NC1CCCC1)C1CCCN1C(=O)Nc1ccccc1 (configuration not stated)	none
Cc1ccc(C(=O)NC(=S)Nc2cccc(-c3nc4ccccc4s3)c2)cc1	ELG1 genotox inconclusive, FLuc modulator 12µM
COc1ccc(C(=O)CSc2nn3c(=O)c(C(C)(C)C)nnc3s2)cc1	ELG1 genotox inconclusive
CCOC(=O)c1cc(-c2ccc(OC)cc2)n(CCC(=O)Nc2ccccc2OC)c1C	none (no result: NPC1 promoter act, ELG1 genotox, SMN2 splice up, Rab9 prom act)
CCN(CCn1cccn1)C(=O)CCc1nnc(-c2ccccc2)o1	FLuc modulator inconclusive (no result: SMN2 splice up)
O=C(NCc1ccco1)c1sc2cc(F)ccc2c1Cl	FLuc modulator 15µM, SMN2 splice up 13µM
CCN(C(=O)Cn1c(=O)oc2ccccc21)c1c(N)n(Cc2ccccc2)c(=O)[nH]c1=O	none (no result: SMN2 splice up)
CC(C)(O)c1[nH]c2cc(C(F)(F)F)ccc2c1C(C)(C)O	none (no result: SMN2 splice up)
Cc1ccc(C)c2sc(NC(=O)c3ccc(N4C(=O)CCC4=O)cc3)nc12	none
Cc1ccc(NC(=O)c2onc(C)c2Cl)cc1	ELG1 genotox 16µM, FLuc modulator 13µM, SMN2 splice up 14µM, Rab9 prom act inconclusive
COC(=O)N(C)c1nc2ccccc2s1	ELG1 genotox inconclusive, FLuc modulator 24µM
CCc1ccc(S(=O)(=O)Nc2cccc(-c3ccc(N4CCC(C)CC4)nn3)c2)s1	FLuc modulator 1.35µM (no result: NPC1 promoter act, ELG1 genotox, SMN2 splice up, Rab9 prom act)
CCOC(=O)CNC(=O)N1CCc2ccc(NC(=O)c3ccccc3Cl)cc2C1	FLuc modulator inconclusive (no result: SMN2 splice up)
Cn1c(=O)c2ncn(CC(=O)Nc3ccc(N4CCOCC4)cc3)c2n(C)c1=O	none
CCc1ccc(Nc2nnc(SCC(=O)Nc3ccc(C(=O)O)cc3)s2)cc1	FLuc modulator 0.54µM (no result: SMN2 splice up)
O=C(Nc1cccc2nsnc12)c1ccc2c(c1)OCCO2	NPC1 promoter act inconclusive, ELG1 genotox inconclusive, FLuc modulator 10.7µM, SMN2 splice up inconclusive, Rab9 prom act 3.55µM
CCOc1ccc(NC(=O)C(NS(=O)(=O)c2ccc3c(c2)CCN3C(C)=O)C(C)C)cc1 (configuration not stated)	none (no result: NPC1 promoter act, ELG1 genotox, Rab9 prom act)
O=C(CN1CCN(C(=O)c2ccc(-c3nc4ccccc4s3)o2)CC1)Nc1ccccc1Cl	FLuc modulator inconclusive (no result: SMN2 splice up)
CCCCOC(=O)Nc1nnc(C(C)C)s1	NPC1 promoter act 2.8µM, ELG1 genotox inconclusive, FLuc modulator inconclusive, SMN2 splice up inconclusive, Rab9 prom act 2.2µM
Cc1occc1C(=O)N=Nc1c(O)n(C)c2ccccc12	NPC1 promoter act inconclusive, ELG1 genotox inconclusive, FLuc modulator 1.7µM, SMN2 splice up 2.8µM, Rab9 prom act inconclusive
CC(C)(C)n1cnc2cc(NCc3ccccc3Cl)ccc21	FLuc modulator 13.5µM (no result: NPC1 promoter act, ELG1 genotox, Rab9 prom act)
CCCc1cc(C(=O)NCc2ccc(OC)cc2)no1	FLuc modulator inconclusive
Cc1cc([N+](=O)[O-])nn1CC(=O)N/N=C/c1ccccc1O	FLuc modulator inconclusive (no result: SMN2 splice up)
Cc1nc(NC(=O)c2ccc(Cl)cc2)nc2cc3c(cc12)OCO3	none
O=C(N/N=C\C=C\c1ccc2c(c1)OCO2)c1ccc(F)cc1	FLuc modulator inconclusive
O=C(NCCc1ccccc1)c1ccncc1	ELG1 genotox inconclusive, FLuc modulator inconclusive, Rab9 prom act 3.5µM
COC1(OC)C(=N/O)/C(=N\O)CCC1O (configuration not stated)	none
COc1cccc(C(=O)N2c3nc(-c4ccco4)nn3C3(CCCCC3)[C@@H]3CCCC[C@@H]32)c1	none (no result: NPC1 promoter act, ELG1 genotox, SMN2 splice up, Rab9 prom act)
CNc1ccc(/C=C(\C#N)c2ccccn2)cc1[N+](=O)[O-]	NPC1 promoter act 2.8µM, ELG1 genotox 10µM, SMN2 splice up 10µM, Rab9 prom act 1.3µM
Cc1nn(C(=O)c2cccs2)c(N)c1-c1ccccc1	NPC1 promoter act inconclusive, ELG1 genotox inconclusive, FLuc modulator 4.3µM, SMN2 splice up inconclusive, Rab9 prom act inconclusive
C=CCNC(=O)c1onc(CSc2cc(C)ccc2C)c1C(=O)O	SMN2 splice up 31.6µM

From PubChem BioAssay
